The subject of assay [1] is CLZ3 (HCA2 human fibroblast dual HR-NHEJ reporter). Briefly: NHEJ repair efficiency (GFP+ cells) relative to control (log10 fold); higher = more non-homologous end joining. The settings on record: 5 µM; doxycycline 0.5 ug/mL.
For assay [2] the test system is unchanged. The experiment in a line: HR repair efficiency (tdTomato+ cells) relative to control (log10 fold); higher = more homologous recombination. The settings on record: 5 µM; doxycycline 0.5 ug/mL.
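Throughout, for HR repair efficiency (tdTomato+ cells) relative to control: compound given one day before doxycycline, which switches on I-SceI endonuclease expression to create double-strand breaks within the integrated reporter.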
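Throughout, for NHEJ repair efficiency (GFP+ cells) relative to control: compound given one day ahead of doxycycline, which switches on I-SceI endonuclease to cut the chromosomally integrated reporter and create DSBs.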

Take `COc1ccc2[nH]cc(CCNC(C)=O)c2c1` [Melatonin]: the “NHEJ repair efficiency (log10)” value in assay [1] is 0.0863. The “HR repair efficiency (log10)” value in assay [2] was determined as 0.227.

For `C/C=C\c1ccc(OC)cc1` [cis-Anethol], the “NHEJ repair efficiency (log10)” value in assay [1] turned out to be 0.133. Also, in assay [2], the “HR repair efficiency (log10)” value was determined as 0.0605.

With `Cc1cc(O)c2c(c1)C(=O)c1cccc(O)c1C2=O` [Chrysophanol], in assay [1], the “NHEJ repair efficiency (log10)” value stood at 0.0473. For the same molecule, the “HR repair efficiency (log10)” value in assay [2] was 0.134.

For `COc1cc(C=O)ccc1O` [Vanillin], in assay [1], the “NHEJ repair efficiency (log10)” value was -0.132. Moreover, the “HR repair efficiency (log10)” value in assay [2] was -0.154.

Take `C=C(C)[C@@H]1CC[C@]2(C(=O)O)CC[C@]3(C)[C@H](CC[C@@H]4[C@@]5(C)CCC(=O)C(C)(C)[C@@H]5CC[C@]43C)[C@@H]12` [Liquidambaric Acid]: in assay [1], the “NHEJ repair efficiency (log10)” value was -0.0687. For the same molecule, the “HR repair efficiency (log10)” value in assay [2] worked out at 0.0487.

For the molecule `C[C@@H](CC[C@@]1(O)O[C@H]2C[C@H]3[C@@H]4CC[C@@H]5C[C@@H](O[C@@H]6O[C@H](CO)[C@H](O)[C@H](O)[C@H]6O[C@@H]6O[C@H](CO)[C@@H](O)[C@H](O)[C@H]6O)CC[C@]5(C)[C@H]4CC[C@]3(C)[C@H]2[C@@H]1C)CO[C@@H]1O[C@H](CO)[C@@H](O)[C@H](O)[C@H]1O` [Timosaponin b- II], in assay [1], the “NHEJ repair efficiency (log10)” value stood at 0.192. Moreover, the “HR repair efficiency (log10)” value in assay [2] is -0.131.

On to `COc1c(O)cc2c(c1O)C(=O)c1c(cc(C)c(O)c1OC)C2=O` [Aurantio-obtusin], for which the “NHEJ repair efficiency (log10)” value in assay [1] came out at 0.137. In addition, the “HR repair efficiency (log10)” value in assay [2] is 0.0361.

Turning to `O=C1C[C@@H](c2ccc(O)cc2)Oc2cc(O)cc(O)c21` [Naringenin], the “NHEJ repair efficiency (log10)” value in assay [1] is -0.176. In assay [2], the “HR repair efficiency (log10)” value is -0.025.

With `C=C(CCC=C(C)C)[C@H]1CC[C@]2(C)[C@@H]1[C@H](O)C[C@@H]1[C@@]3(C)CC[C@H](O)C(C)(C)[C@@H]3[C@@H](O[C@@H]3O[C@H](CO)[C@@H](O)[C@H](O)[C@H]3O)C[C@]12C` [Ginsenoside Rk3], in assay [1], the “NHEJ repair efficiency (log10)” value is 0.000935. For the same molecule, in assay [2], the “HR repair efficiency (log10)” value came out at 0.0532.

Regarding `C[C@@]12C[C@@]3(O)O[C@@H](O1)[C@]1(COC(=O)c4ccccc4)[C@H]3C[C@@]12O[C@@H]1O[C@H](CO)[C@@H](O)[C@H](O)[C@H]1O` [Paeoniflorin], the “NHEJ repair efficiency (log10)” value in assay [1] worked out at 0.122. Besides, the “HR repair efficiency (log10)” value in assay [2] stood at 0.213.

Turning to `COc1cc(/C=C/C(=O)CC(=O)/C=C/c2ccc(O)c(OC)c2)ccc1O` [Curcumin], the “NHEJ repair efficiency (log10)” value in assay [1] was 0.317. Besides, the “HR repair efficiency (log10)” value in assay [2] was -0.113.

As for `O=c1c(-c2ccc(O)cc2)coc2cc(O[C@@H]3O[C@H](CO)[C@@H](O)[C@H](O)[C@H]3O)ccc12` [Daidzin], the “NHEJ repair efficiency (log10)” value in assay [1] is -0.234. Moreover, the “HR repair efficiency (log10)” value in assay [2] was found to be 0.03.

Regarding `C[C@@H]1CC[C@]2(C(=O)O[C@@H]3O[C@H](CO)[C@@H](O)[C@H](O)[C@H]3O)CC[C@]3(C)C(=CC[C@@H]4[C@@]5(C)CC[C@H](O)[C@@](C)(CO)[C@@H]5CC[C@]43C)[C@@H]2[C@]1(C)O` [Pedunculoside], the “NHEJ repair efficiency (log10)” value in assay [1] was 0.0473. For the same molecule, in assay [2], the “HR repair efficiency (log10)” value was determined as 0.237.

On to `C=CCc1ccc(OC)c(OC)c1` [Methyleugenol], for which, in assay [1], the “NHEJ repair efficiency (log10)” value worked out at 0.14. Moreover, the “HR repair efficiency (log10)” value in assay [2] came out at 0.161.

For the molecule `C[C@H]1O[C@@H](O[C@H]2CC[C@@]3(C)[C@@H](CC[C@]4(C)[C@@H]3C=CC3=C5CC(C)(C)CC[C@]5(CO)[C@H](O)C[C@]34C)[C@]2(C)CO)[C@H](O)[C@@H](O[C@@H]2O[C@H](CO)[C@@H](O)[C@H](O)[C@H]2O)[C@H]1O` [Saikosaponin B2], the “NHEJ repair efficiency (log10)” value in assay [1] turned out to be 0.0489. For the same molecule, the “HR repair efficiency (log10)” value in assay [2] came to 0.123.

As for `CC1(C)CC[C@]2(C(=O)O)[C@H](O)C[C@]3(C)C(=CC[C@@H]4[C@@]5(C)CC[C@H](O)C(C)(C)[C@@H]5CC[C@]43C)[C@H]2C1` [Echinocystic acid], in assay [1], the “NHEJ repair efficiency (log10)” value was -0.117. Also, in assay [2], the “HR repair efficiency (log10)” value amounted to 0.0642.

For `OCc1ccccc1O[C@@H]1O[C@H](CO)[C@@H](O)[C@H](O)[C@H]1O` [Salicoside], in assay [1], the “NHEJ repair efficiency (log10)” value was -0.0463. The “HR repair efficiency (log10)” value in assay [2] was determined as 0.251.

Regarding `C=C(C)C(=O)Cc1c(OC)ccc2ccc(=O)oc12` [Murrayone], in assay [1], the “NHEJ repair efficiency (log10)” value is 0.0921. For the same molecule, in assay [2], the “HR repair efficiency (log10)” value was -0.312.

Take `C[C@]12C[C@@H](O)[C@@H]3C[C@@]1(O[C@@H]1O[C@H](CO)[C@@H](O)[C@H](O)[C@H]1O)[C@@]3(COC(=O)c1ccccc1)C(=O)O2` [Albiflorin]: in assay [1], the “NHEJ repair efficiency (log10)” value turned out to be 0.0446. The “HR repair efficiency (log10)” value in assay [2] is 0.153.

On to `C=C(C)[C@@H]1CC[C@]2(C)[C@H](CC=C3[C@@H]4[C@@H](C)[C@H](C)CC[C@]4(C)CC[C@]32C)[C@@]1(C)CCC(=O)O` [Roburic acid], for which, in assay [1], the “NHEJ repair efficiency (log10)” value came out at 0.15. Besides, the “HR repair efficiency (log10)” value in assay [2] is 0.128.

On to `COc1cc(/C=C/c2ccc(O)cc2)cc(OC)c1` [Pterostilbene], for which the “NHEJ repair efficiency (log10)” value in assay [1] came out at 0.127. In addition, the “HR repair efficiency (log10)” value in assay [2] came out at 0.242.

As to `O=C(O)c1cc(O)c2c(c1)[C@H]([C@H]1c3cc(C(=O)O)cc(O)c3C(=O)c3c(O[C@@H]4O[C@H](CO)[C@@H](O)[C@H](O)[C@H]4O)cccc31)c1cccc(O[C@@H]3O[C@H](CO)[C@@H](O)[C@H](O)[C@H]3O)c1C2=O` [Sennoside A], in assay [1], the “NHEJ repair efficiency (log10)” value came out at 0.0438. The “HR repair efficiency (log10)” value in assay [2] turned out to be 0.131.

With `C=C(C)[C@H](CC=C(C)C)Cc1c(O)cc(OC)c2c1O[C@H](c1ccc(O)cc1O)CC2=O` [Kurarinone], the “NHEJ repair efficiency (log10)” value in assay [1] is 0.0108. Also, the “HR repair efficiency (log10)” value in assay [2] is 0.0158.

These data come from the supplement of paper PMC7380943.
